The source made the active and inactive calls. Unless noted, the rule behind the calls is not given here.
How the values were obtained:
[1] = system: Wnt5a (protein binding on small-molecule microarray); test: small molecules binding Wnt5a protein – biophysical, small-molecule microarray, 635/667 nm fluorescence, primary screen (AID 1142); settings: 635 nm fluorescence, higher = more signal;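 note: fluorescence read at 667 nm with signal to noise per printed feature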
[2] = ATP-based viability of Huh7 replicon cells – cell-based, CellTiter-Glo luminescence, basal, 48 h, cytotoxicity control for HCV replication inhibitor project, primary screen (AID 1143); settings: higher = more signal, called active from +8 up or from −8 down;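 note: Huh7 hepatoma cells carrying a hepatitis C replication reporter with no stimulus; test concentration not given here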
[3] = Pseudomonas biofilm growth suppression – PAO1 strain, BacTiter-Glo luminescence, LB-PBS, primary screen (AID 1144); settings: P. aeruginosa PAO1 biofilm, 12 h, higher = more signal
[4] = basal CRE-LacZ reporter activity in PC12 – cell-based, unstimulated, primary screen (AID 1145); settings: no forskolin, luminescence, 4.5 h, higher = more signal, called active from +8 up or from −8 down
[5] = forskolin-driven CRE-LacZ activity in PC12 – cell-based, CRE-LacZ reporter, forskolin-stimulated, primary screen (AID 1146); settings: luminescence, 4.5 h, higher = more signal, called active from +8 up or from −8 down;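 note: PC12 cells with 6xCRE LacZ reporter stimulated by forskolin 10 µM; beta-galactosidase reporter signal reflecting CREB driven transcription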
[6] = target: Streptavidin (Streptomyces avidinii) (UniProt P22629); test: compounds binding control protein streptavidin – biophysical, small-molecule microarray, 635/667 nm fluorescence, artefact control for SMM compound annotation, primary screen (AID 1147); settings: higher = more signal;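 note: signal reflects streptavidin binding to arrayed compounds as a control protein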
Chain of Streptavidin (Streptomyces avidinii) (P22629 whole entry, looked up): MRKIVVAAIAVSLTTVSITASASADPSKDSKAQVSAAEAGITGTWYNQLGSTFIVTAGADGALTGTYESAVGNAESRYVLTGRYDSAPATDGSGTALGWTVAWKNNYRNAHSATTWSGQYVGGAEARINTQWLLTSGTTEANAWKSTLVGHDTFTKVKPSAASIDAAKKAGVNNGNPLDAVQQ

[7] = probe aInhba binding on compound microarray – biochemical, small-molecule microarray, 635/667 nm fluorescence, primary screen (AID 1148); settings: higher = more signal;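 note: score merges 667nm spot fluorescence with signal-to-noise for antibody binding to printed compounds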
Torsin-1A (Homo sapiens) [8] = target: Torsin-1A (Homo sapiens) (UniProt O14656); test: TOR1A wild-type binding on microarray – cell lysate, small-molecule microarray, lysate, 635/667 nm, primary screen (AID 1149); settings: COS7 hTOR1A-WT lysate, 635 nm fluorescence, higher = more signal
Chain of Torsin-1A (Homo sapiens) (O14656 whole entry, looked up): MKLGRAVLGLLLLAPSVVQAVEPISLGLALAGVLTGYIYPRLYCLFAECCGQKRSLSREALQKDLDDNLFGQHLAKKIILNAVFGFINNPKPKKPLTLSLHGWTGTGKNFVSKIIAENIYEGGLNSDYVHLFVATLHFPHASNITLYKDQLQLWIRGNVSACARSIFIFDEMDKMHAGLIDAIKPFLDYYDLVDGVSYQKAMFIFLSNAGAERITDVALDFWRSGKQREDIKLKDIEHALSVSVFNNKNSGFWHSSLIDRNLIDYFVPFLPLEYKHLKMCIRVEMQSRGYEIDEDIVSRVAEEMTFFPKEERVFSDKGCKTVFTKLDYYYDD

Torsin-1A (Homo sapiens) [9] = target: Torsin-1A (Homo sapiens) (UniProt O14656); test: torsin A mutant lysate binding on microarrays – cell lysate, small-molecule microarray, COS7 lysate, 635/667 nm fluorescence, primary screen (AID 1150); settings: COS7 hTOR1A mutant lysate, 635 nm fluorescence, higher = more signal;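 note: score pools 667 nm emission and signal to noise measuring lysate protein binding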
[10] = system: Sonic hedgehog protein (Shh); test: Sonic hedgehog microarray binding compounds – biochemical, small-molecule microarray, 635/667 nm fluorescence, primary screen (AID 1151); settings: 635 nm fluorescence, higher = more signal;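 note: Shh protein binding to compounds spotted on small-molecule microarray slides; score combines spot fluorescence intensity with signal-to-noise across triplicate slides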
[11] = optical density shifts of acrAB sulA E. coli – strain DRC41, OD650, 48 h, E. coli filamentation inducer project, primary screen (AID 1152); settings: higher = more signal, called active from +8 up or from −8 down;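 note: E. coli MC1000 strain DRC41 lacking acrAB efflux pump and sulA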
[12] = probe aLefty1 binding on compound microarray – biochemical, small-molecule microarray, 635/667 nm fluorescence, primary screen (AID 1153); settings: higher = more signal;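 note: score merges spot fluorescence with signal-to-noise ratio from the scanned slide images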
[13] = plasmodial surface anion channel blockers, osmotic lysis – cell-based, P. falciparum Indochina, OD700, 1 h, primary screen (AID 1154); settings: P. falciparum Indochina infected RBC osmotic lysis, higher = more signal, called active from +8 up or from −8 down
[14] = plasmodial surface anion channel blockers, osmotic lysis – cell-based, P. falciparum Indochina, OD700, 2 h, primary screen (AID 1155);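 note: lysis reports solute entry through the parasite surface anion channel PSAC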; settings: P. falciparum Indochina infected erythrocytes, higher = more signal, called active from +8 up or from −8 down
[15] = changes in parasitized red cell lysis, either direction – P. falciparum Indochina, OD700, 3 h, PSAC antagonist project, primary screen (AID 1156); settings: P. falciparum-infected erythrocytes, osmotic lysis, higher = more signal, called active from +8 up or from −8 down
[16] = plasmodial surface anion channel blockers, osmotic lysis – cell-based, P. falciparum Indochina, OD700, 18 h, primary screen (AID 1157); settings: P. falciparum Indochina infected erythrocytes, osmotic lysis OD700, 18 h; higher = more signal, called active from +8 up or from −8 down
[17] = S6 kinase pathway phospho-S6 level changes – cell-based, A549, cytoblot, luminescence, serum-stimulated, primary screen (AID 1158); settings: 5 h, higher = more signal;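 note: serum-stimulated A549 lung adenocarcinoma cells; signal is phosphorylated S6 detected by cytoblot immunostaining with HRP secondary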
[18] = target: NADPH oxidase 2 (Homo sapiens) (UniProt P04839); test: compounds shifting NOX2 Amplex Red fluorescence – cell-based, HEK293-NOX2, PMA-stimulated, NOX inhibitor project, primary screen (AID 1159); settings: 45 min, higher = more signal, called active from +8 up or from −8 down; note: test concentration not given here
Chain of NADPH oxidase 2 (Homo sapiens) (P04839 whole entry, looked up): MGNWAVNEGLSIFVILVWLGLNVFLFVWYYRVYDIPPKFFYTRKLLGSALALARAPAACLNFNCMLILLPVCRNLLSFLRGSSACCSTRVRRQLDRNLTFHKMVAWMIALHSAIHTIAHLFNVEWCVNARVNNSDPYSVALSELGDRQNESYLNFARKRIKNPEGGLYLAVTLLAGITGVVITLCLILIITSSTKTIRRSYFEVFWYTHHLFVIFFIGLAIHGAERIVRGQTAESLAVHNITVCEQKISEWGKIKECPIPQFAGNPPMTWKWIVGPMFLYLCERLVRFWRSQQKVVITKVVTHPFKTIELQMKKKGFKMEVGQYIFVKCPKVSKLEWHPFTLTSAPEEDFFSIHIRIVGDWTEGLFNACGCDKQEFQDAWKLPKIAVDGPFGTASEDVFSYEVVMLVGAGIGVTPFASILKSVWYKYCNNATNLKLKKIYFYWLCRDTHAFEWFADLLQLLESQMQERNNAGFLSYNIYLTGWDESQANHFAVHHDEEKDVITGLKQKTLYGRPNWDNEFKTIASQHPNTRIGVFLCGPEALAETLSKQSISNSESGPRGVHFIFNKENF

[19] = target: NADPH oxidase 4 (Homo sapiens) (UniProt Q9NPH5); test: compounds shifting NOX4 Amplex Red fluorescence – cell-based, HEK293-NOX4, tetracycline-induced, NOX inhibitor project, primary screen (AID 1160); settings: HEK293-NOX4, Amplex Red H2O2 fluorescence, 45 min; higher = more signal, called active from +8 up or from −8 down
Chain of NADPH oxidase 4 (Homo sapiens) (Q9NPH5 whole entry, looked up): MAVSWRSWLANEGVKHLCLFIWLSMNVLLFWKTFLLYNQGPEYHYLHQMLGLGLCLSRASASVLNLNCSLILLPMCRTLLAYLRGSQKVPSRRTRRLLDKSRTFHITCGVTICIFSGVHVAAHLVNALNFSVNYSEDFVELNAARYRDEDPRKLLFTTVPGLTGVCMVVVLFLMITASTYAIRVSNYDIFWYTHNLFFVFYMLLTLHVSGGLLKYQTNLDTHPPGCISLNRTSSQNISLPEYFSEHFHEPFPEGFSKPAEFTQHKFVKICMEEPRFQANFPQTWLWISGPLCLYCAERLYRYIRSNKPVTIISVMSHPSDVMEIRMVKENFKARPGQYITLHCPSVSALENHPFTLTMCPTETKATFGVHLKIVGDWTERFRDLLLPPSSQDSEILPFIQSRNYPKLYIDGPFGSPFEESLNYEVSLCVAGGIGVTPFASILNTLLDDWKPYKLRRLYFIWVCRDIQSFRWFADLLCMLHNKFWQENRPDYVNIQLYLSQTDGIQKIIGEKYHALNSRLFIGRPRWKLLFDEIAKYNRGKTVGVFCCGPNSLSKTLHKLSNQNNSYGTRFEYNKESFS

[20] = target: NADPH oxidase 5 (Homo sapiens) (UniProt Q96PH1); test: compounds shifting NOX5 Amplex Red fluorescence – cell-based, HEK293-NOX5, NOX inhibitor project, primary screen (AID 1161); settings: HEK293-NOX5, ionomycin, 45 min, higher = more signal
Chain of NADPH oxidase 5 (Homo sapiens) (Q96PH1 whole entry, looked up): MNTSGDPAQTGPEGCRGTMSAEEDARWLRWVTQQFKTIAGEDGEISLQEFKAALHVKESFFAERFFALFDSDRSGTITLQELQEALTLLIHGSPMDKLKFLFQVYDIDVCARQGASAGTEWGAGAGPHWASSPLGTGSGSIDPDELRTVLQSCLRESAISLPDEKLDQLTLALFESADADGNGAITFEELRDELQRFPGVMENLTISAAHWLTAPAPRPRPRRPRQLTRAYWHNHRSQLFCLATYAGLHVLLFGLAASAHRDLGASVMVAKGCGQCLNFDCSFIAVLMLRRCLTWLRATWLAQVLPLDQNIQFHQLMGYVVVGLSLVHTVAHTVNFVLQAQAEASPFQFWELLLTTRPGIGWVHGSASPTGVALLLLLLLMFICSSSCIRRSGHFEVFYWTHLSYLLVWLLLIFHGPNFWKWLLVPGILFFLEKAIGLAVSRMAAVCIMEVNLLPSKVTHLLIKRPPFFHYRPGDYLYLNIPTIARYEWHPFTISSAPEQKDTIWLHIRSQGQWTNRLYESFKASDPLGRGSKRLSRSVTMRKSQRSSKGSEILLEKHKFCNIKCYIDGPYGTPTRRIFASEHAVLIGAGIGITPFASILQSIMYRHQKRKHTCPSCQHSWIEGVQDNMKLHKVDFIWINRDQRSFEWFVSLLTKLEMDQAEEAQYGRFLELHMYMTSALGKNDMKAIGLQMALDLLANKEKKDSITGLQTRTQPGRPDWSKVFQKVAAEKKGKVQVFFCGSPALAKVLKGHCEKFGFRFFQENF

SMILES | composite z-score [1] | z-score [2] | z-score [3] | z-score [4] | z-score [5] | composite z-score [6] | composite z-score [7] | composite z-score (Torsin-1A (Homo sapiens) [8]) | composite z-score (Torsin-1A (Homo sapiens) [9]) | composite z-score [10] | z-score [11] | composite z-score [12] | z-score [13] | z-score [14] | z-score [15] | z-score [16] | z-score [17] | z-score [18] | z-score [19] | z-score [20]
CC(C)C(=C=CC[C@H](O)c1ccc(OCCO)cc1)C[C@H](O)c1cc(Cl)cc(Cl)c1O | 0.0991 | -3.24 (inactive) | 0.0919 (inactive) | 7.76 (inactive) | -0.457 (inactive) | 0.122 | 0.153 | 0.895 | 0.656 | 1.71 | 0.049 (inactive) | 0.121 | 19.4 (active) | 3.7 (inactive) | 1.44 (inactive) | 1.24 (inactive) | -0.173 | 0.532 (inactive) | -0.473 (inactive) | -1.36
CC(C)CNC(=O)[C@@]1(c2ccc([N+](=O)[O-])cc2)CC(=O)N(C2CCCCC2)[C@@H]1c1ccc(CO)cc1I | -0.067 | -4.13 (inactive) | 0.363 (inactive) | 0.324 (inactive) | 1.65 (inactive) | -0.018 | 0.0633 | -0.149 | 0.0482 | 0.425 | -0.826 (inactive) | 0.213 | 10.8 (active) | 2.15 (inactive) | 3.67 (inactive) | 0.794 (inactive) | -0.183 | 0.685 (inactive) | 0.486 (inactive) | 1.74
COC(=O)[C@@]1(Cc2ccc(OC)cc2)[C@H]2c3cc(C(=O)N(C)C)n(Cc4ccccc4)c3C[C@H]2CN1C(=O)c1ccccc1 | -0.0424 | -3.07 (inactive) | -0.784 (inactive) | -0.764 (inactive) | 0.592 (inactive) | 0.707 | 0.0882 | -0.0982 | 0.14 | -1.21 | -1.25 (inactive) | 0.748 | 0.49 (inactive) | 0.194 (inactive) | -1.39 (inactive) | 0.594 (inactive) | 0.686 | -1.52 (inactive) | -1.09 (inactive) | 2.49
CCOC(=O)C[C@H]1[C@H](OC(=O)c2ccc(-c3ccccc3)cc2)[C@@H](NC(=O)c2ccc3ccccc3n2)c2cc(OCCCO)ccc2N1C(=O)c1ccccc1 | 0.111 | -0.727 (inactive) | 0.306 (inactive) | -0.477 (inactive) | -0.169 (inactive) | 0.968 | 0.109 | 0.448 | 0.397 | 0.861 | -0.715 (inactive) | 0.0367 | 0.18 (inactive) | -0.168 (inactive) | -0.571 (inactive) | 0.261 (inactive) | 0.893 | -0.59 (inactive) | -1.72 (inactive) | -1.04
C=C(COC)/C(=C/C[C@@H](OC(=O)c1ccncc1)c1ccc(CO)o1)c1cnc2ccccc2c1 | 0.911 | 0.173 (inactive) | -0.854 (inactive) | -0.611 (inactive) | -0.0377 (inactive) | 1.07 | -0.0136 | 1.86 | 0.962 | 2.46 | 0.149 (inactive) | 0.471 | 4.66 (inactive) | 1.24 (inactive) | 1 (inactive) | 0.234 (inactive) | -0.188 | -0.627 (inactive) | -1.24 (inactive) | -1.54
COc1ccccc1CN1C(=O)c2ccccc2[C@](Cc2ccccc2I)(C(=O)NC(C)C)[C@@H]1c1ccc(CO)cc1 | 0.449 | -3.63 (inactive) | 0.0633 (inactive) | -0.0243 (inactive) | 1.08 (inactive) | 1.13 | 0.0422 | 0.667 | 1.08 | 1.78 | 0.646 (inactive) | 0.0494 | 4.1 (inactive) | 0.644 (inactive) | 0.632 (inactive) | 0.621 (inactive) | 0.0569 | -2.12 (inactive) | 0.143 (inactive) | -2.1
COc1ccc([Si](C)(C)[C@H]2[C@H](CCO)O[C@@]3(C(=O)N(Cc4cccc(N5CCCCC5=O)c4)c4ccccc43)[C@@H]2C)cc1 | 0.416 | -7.87 (inactive) | -1.05 (inactive) | 2.39 (inactive) | -1.82 (inactive) | 0.569 | -0.116 | -0.0387 | 0.299 | 1.5 | -0.205 (inactive) | 0.102 | 5.16 (inactive) | 1.94 (inactive) | 0.558 (inactive) | 1.38 (inactive) | 0.781 | -5.46 (inactive) | -1.46 (inactive) | 0.189
O=C1OC[C@@H](c2ccccc2)N2CC(/C=C/c3ccccc3)=CC12 (stereo not given in full) | -0.82 | -2.59 (inactive) | 0.476 (inactive) | 0.945 (inactive) | -1.57 (inactive) | -0.274 | -0.239 | -0.872 | -1.31 | -1.05 | -0.107 (inactive) | -0.469 | 18.1 (active) | 3.85 (inactive) | 2.22 (inactive) | 1.55 (inactive) | -0.126 | 0.724 (inactive) | -0.598 (inactive) | 0.967
O=C1C2C=CC(C(O)c3cc(C(F)(F)F)cc(C(F)(F)F)c3)N(Nc3ccc([N+](=O)[O-])cc3)C2C(=O)N1c1ccccc1 (stereo not given) | 0.553 | -4.58 (inactive) | -0.0376 (inactive) | 1.63 (inactive) | -0.303 (inactive) | 1.02 | 0.358 | 0.621 | 0.428 | 0.74 | -1.58 (inactive) | 0.361 | 6.16 (inactive) | 2.01 (inactive) | -6.7 (inactive) | 1.24 (inactive) | -0.431 | -0.378 (inactive) | -2.65 (inactive) | -1.68

— PubChem BioAssay
